Values without a mark were called inactive. Records with an inconclusive call do not appear. Calls of active or inactive are those of the source. Unless noted, calls follow the shape of the dose curve; as a rule, active = well fitted curve in either direction with a large enough effect (not every such curve was filed as active); inconclusive = small, poorly fitted or top-dose-only effect, or another doubt; inactive = flat fitted curve, though single readings scatter.
Assays:
[1] = target: Lysosomal acid glucosylceramidase (Homo sapiens) (UniProt P04062); assay: Glucocerebrosidase-p2 (AID 348; in the data active = potency below about 10 µM; also: potency is read from the fitted curve at half-maximal effect); conditions: purified GBA, blue fluorogenic substrate, 40 min
How it was run: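 Normal human glucocerebrosidase (0.2 nM) with blue fluorogenic substrate (80 uM final) in citrate/phosphate pH 5.9 with 10mM sodium taurocholate, 0.01% tween-20; 40 min RT, NaOH/glycine stop; fluorescence Ex 365/Em 440; AC50 from a titration from 0.6 nM upwards.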

[2] = target: Cytochrome P450 1A2 (Homo sapiens) (UniProt P05177); assay: p450-cyp1a2 (AID 410; calls by dose curve; also: potency is read from the fitted curve at half-maximal effect;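 as to activity change, negative = inhibition: -100% = full effect of reference inhibitor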); conditions: recombinant CYP1A2, luciferin-ME demethylation, luminescence; series mostly up to 57 µM
How it was run: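 O-Demethylation of luciferin 6' methyl ether by human CYP1A2 is monitored as luciferase luminescence. Substrate sits at Km (100uM); enzyme is 20nM. Values are scaled to 57 uM furafylline as maximal inhibition.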

[3] = target: Glucocorticoid receptor (Homo sapiens) (UniProt P04150); assay: GR-GFP Redistribution (AID 450;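 active = compounds whose dose series gives a full or clear partial fitted curve of increased nuclear translocation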; also: potency is read from the fitted curve at half-maximal effect); conditions: U2OS GR-GFP nuclear translocation, laser cytometry, 2 h
[4] = target: Glucocorticoid receptor (Homo sapiens) (UniProt P04150); assay: GR-EFC Redistribution (AID 451; calls by dose curve; also: potency is read from the fitted curve at half-maximal effect); conditions: CHO-K1 GR-EFC translocation, beta-gal luminescence, 2 h
How it was run: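 CHO-K1 cells stably expressing nuclear-localized β-gal enzyme acceptor and GR fused C-terminally to the enzyme donor fragment; ligand-driven nuclear translocation restores β-gal by complementation. Compounds titrated up to 46 uM final, 2 h at 37 °C; luminescence read.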

[5] = target: 3',5'-cyclic-AMP phosphodiesterase 4B (Homo sapiens) (UniProt Q07343); assay: qHTS Assay for Inhibitors of PDE-IV (AID 607; active = well fitted activation curve with a large enough effect in the main read-out, with a control signal flat, not every such curve was filed as active; also: % of control where 0% means no effect); conditions: HEK293 ACTOne CNG channel cells, membrane potential fluorescence; series mostly up to 22.9 µM
How it was run: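 Cell-based read-out of cAMP via a modified cyclic nucleotide-gated channel and membrane potential dye (535/590 nm) in HEK293 cells expressing PDE4 endogenously. Compounds tested up to 22.9 uM final; 100 uM RO 20-1724 reference.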

[6] = target: Cytochrome P450 2C9 (Homo sapiens) (UniProt P11712); assay: qHTS Assay for Inhibitors and Substrates of Cytochrome P450 2C9 (AID 883; active = well fitted curve in the direction sought with a large enough effect; an effect the other way counts as inactive or inconclusive; also: nearly all actives have a fitted effect of over 60% in size; also: potency is read from the fitted curve at half-maximal effect); conditions: recombinant CYP2C9, luciferin-H luminescence, 60 min; series mostly up to 57.1 µM
How it was run: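 A luminogenic readout tracked human CYP2C9 (10nM) converting deoxyluciferin (100uM, at KM) in 25mM KPO4 during 60 min at 37C with regenerated NADPH. Values normalized to 57uM sulphaphenazole as complete inhibition.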

[7] = target: Cytochrome P450 3A4 (Homo sapiens) (UniProt P08684); assay: qHTS Assay for Activators of Cytochrome P450 3A4 (AID 885; active = well fitted curve in the direction sought with a large enough effect; an effect the other way counts as inactive or inconclusive; also: nearly all actives have a fitted effect of over 65% in size); conditions: recombinant CYP3A4, Luciferin-PPXE luminescence, 60 min; series mostly up to 57.1 µM
How it was run: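 Luminescent readout of luciferin formed from 25 uM Luciferin-PPXE (KM level) by 20 nM CYP3A4 in 200 mM KPO4, with 60 min NADPH-driven reaction at room temperature after 10 min compound exposure. Ketoconazole (57 uM) defined 100% inhibition.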

[8] = qHTS Assay for Identification of Small Molecule Agonists for Hypoxia Response Element Signaling Pathway (AID 914; active = well fitted activation curve with a large enough effect in the signal ratio, with a control signal flat, not every such curve was filed as active; the % refers to the signal ratio; also: potency is read from the fitted curve at half-maximal effect); conditions: ME-180 HRE-bla reporter, beta-lactamase ratio, CoCl2, 17 h; activation: active compounds read high
How it was run: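 In Opti-MEM containing 0.5% dialyzed FBS and 10 mM HEPES, ME-180 HRE-bla cells received a compound titration and EC50 CoCl2. They were incubated 17 hours, then CCF4-loaded 2.5 hours at room temperature before ratio reading.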

[9] = Primary qHTS for small molecule stabilizers of the endoplasmic reticulum resident proteome: Secreted ER Calcium Modulated Protein (SERCaMP) assay (AID 1508630; active = well fitted curve in the direction sought with a large enough effect; an effect the other way counts as inactive or inconclusive; also: % is scaled to controls: 0 for no effect and ±100 for the full control effect); conditions: SH-SY5Y GLuc-SERCaMP (Gaussia luciferase released on ER calcium loss) secretion, thapsigargin, luminescence; series mostly up to 38.4 µM
How it was run: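 The SH-SY5Y reporter protocol was run at 3 concentrations up to 38.3 uM (primary) or 11 concentrations (follow-up): 16 h compound, 100 nM thapsigargin for 4 h, then extracellular luciferase luminescence.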

[10] = AP1 Signaling Pathway (AID 357); conditions: ME-180 AP-1-bla reporter, EGF-induced, beta-lactamase ratio, 5 h; at 7.69 µM (top of the series) unless noted; also: % is scaled to controls: 0 for no effect and ±100 for the full control effect
How it was run: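 ME-180 cells with beta-lactamase reporter under AP-1 response element, stimulated with EC50 EGF; compounds tested in titration series, 5 h at 37 °C. CCF4 substrate added 2.5 h at room temperature; 460/530 nm emission ratio gave %activity and AC50.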

[11] = Stat Signaling Pathway (AID 446); conditions: ME-180 (cervical carcinoma) SIE beta-lactamase reporter, IL-6 stimulated, 5 h; at 7.69 µM (top of the series) unless noted;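 also: ME-180 cervical cancer cells given 40 pM IL-6 alongside compound; SIE-controlled beta-lactamase reporter measured as 460/530 nm FRET emission ratio; % is scaled to controls: 0 for no effect and ±100 for the full control effect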
How it was run: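 FRET read-out (405 nm excitation, 460/530 nm emission) of a beta-lactamase reporter under a STAT-inducible element in ME-180 cervical carcinoma cells. Cells with compound receive 40 pM IL-6 for 5 h. Values are normalised to AC90 stimulation and AC90 JAK-inhibitor controls.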

[12] = target: Mitogen-activated protein kinase 10 (Mus musculus) (UniProt Q61831); assay: JNK3 AlphaScreen Assay (AID 530); conditions: JNK3 lysate, c-Jun phosphorylation; series mostly up to 57.1 µM;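 also: kinase came from lysate of stimulated human HepG2 cells; signal reports phosphorylation of biotinylated GST-cJun 1-79 at Ser73 with 10 µM ATP; % is scaled to controls: 0 for no effect and ±100 for the full control effect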
How it was run: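 Phosphorylation of biotinylated GST-cJun(1-79) at Ser73 is measured by AlphaScreen proximity luminescence. Enzyme is JNK3 in HepG2 lysates activated with interleukin-1beta and tumor necrosis factor alpha; ATP is 10 uM final.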

[13] = NFAT Signaling Pathway (AID 444); conditions: Jurkat NFAT-bla M1, carbachol, beta-lactamase ratio, 5 h; at 7.69 µM (top of the series) unless noted
How it was run: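 Jurkat cells carrying an NFAT-driven β-lactamase reporter and co-transfected muscarinic M1 receptor were treated with compound plus carbachol (1 uM final, an EC50 level) for 5 h at 37 °C. CCF4 loading followed for 1 h at RT; 460/530 nm ratio gave %activity.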

[14] = target: Ubiquitin carboxyl-terminal hydrolase 1 (Homo sapiens) (UniProt O94782); assay: Inhibitors of USP1/UAF1: Pilot qHTS (AID 504865; active = well fitted curve in the direction sought with a large enough effect; an effect the other way counts as inactive or inconclusive;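 also: rhodamine fluorescence freed from ubiquitin-rhodamine substrate followed over time; top concentration of the series differs between compounds; % is scaled to controls: 0 for no effect and ±100 for the full control effect; nearly all actives have a fitted effect of over 35% in size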); conditions: purified USP1/UAF1, Ub-rhodamine cleavage fluorescence; series mostly up to 54.9 µM
How it was run: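 1nM USP1/UAF1 + cpd, 15 min RT; start w/ Ub-Rho 150nM final; kinetic FL 480/540 nm, 6 reads q60 s. Buffer 50mM HEPES pH 7.8, 0.5mM EDTA, 1mM TCEP, 0.01% Tween-20, 0.1 mg/ml BSA.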

[15] = target: Cytochrome P450 3A4 (Homo sapiens) (UniProt P08684); assay: qHTS Assay for Inhibitors and Substrates of Cytochrome P450 3A4 (AID 884; active = well fitted curve in the direction sought with a large enough effect; an effect the other way counts as inactive or inconclusive; also: potency is read from the fitted curve at half-maximal effect; nearly all actives have a fitted effect of over 50% in size); conditions: recombinant CYP3A4, Luciferin-PPXE luminescence; series mostly up to 57.1 µM
How it was run: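 Luminescent readout of luciferin produced by CYP3A4 (20 nM) dealkylation of Luciferin-PPXE, 25 uM (its KM). NADPH-driven reaction ran 60 min at RT after 10 min compound preincubation; data scaled to 57 uM ketoconazole as 100% inhibition.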

[16] = Confirmation and Secondary Assay for Modulators of Hemoglobin Beta Chain Splicing at IVS2 705 locus (AID 930; active = well fitted curve in the direction sought with a large enough effect; an effect the other way counts as inactive or inconclusive;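 also: HeLa cells stably expressing the EGFP-705 splicing reporter; GFP fluorescence per well restored by corrected splicing of the IVS2-705 intron in EGFP; % of control where 0% means no effect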); conditions: HeLa EGFP-705 splicing reporter, GFP fluorescence, 48 h; series mostly up to 38.3 µM
How it was run: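 Per-well GFP, captured at 1 x 8 µm resolution with 488 nm excitation, served as the read-out for HeLa EGFP-705 cells incubated 2 days with test compound versus DMSO.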

Chain of Lysosomal acid glucosylceramidase (Homo sapiens) (P04062 whole entry, looked up): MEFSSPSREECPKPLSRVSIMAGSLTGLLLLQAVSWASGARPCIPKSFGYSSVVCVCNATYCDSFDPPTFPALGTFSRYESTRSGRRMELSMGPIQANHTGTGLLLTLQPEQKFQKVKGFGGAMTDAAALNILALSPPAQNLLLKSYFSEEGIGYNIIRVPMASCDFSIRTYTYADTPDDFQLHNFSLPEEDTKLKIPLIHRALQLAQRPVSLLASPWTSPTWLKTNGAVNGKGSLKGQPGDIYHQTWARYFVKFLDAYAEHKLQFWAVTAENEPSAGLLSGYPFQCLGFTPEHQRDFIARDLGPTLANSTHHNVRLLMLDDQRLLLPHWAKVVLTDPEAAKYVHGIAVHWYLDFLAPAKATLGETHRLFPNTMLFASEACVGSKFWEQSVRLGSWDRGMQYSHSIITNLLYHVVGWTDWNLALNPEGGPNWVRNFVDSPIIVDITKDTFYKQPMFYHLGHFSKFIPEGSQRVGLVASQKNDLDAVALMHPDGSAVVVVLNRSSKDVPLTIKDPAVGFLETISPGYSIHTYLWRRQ
Chain of Cytochrome P450 3A4 (Homo sapiens) (P08684 whole entry, looked up): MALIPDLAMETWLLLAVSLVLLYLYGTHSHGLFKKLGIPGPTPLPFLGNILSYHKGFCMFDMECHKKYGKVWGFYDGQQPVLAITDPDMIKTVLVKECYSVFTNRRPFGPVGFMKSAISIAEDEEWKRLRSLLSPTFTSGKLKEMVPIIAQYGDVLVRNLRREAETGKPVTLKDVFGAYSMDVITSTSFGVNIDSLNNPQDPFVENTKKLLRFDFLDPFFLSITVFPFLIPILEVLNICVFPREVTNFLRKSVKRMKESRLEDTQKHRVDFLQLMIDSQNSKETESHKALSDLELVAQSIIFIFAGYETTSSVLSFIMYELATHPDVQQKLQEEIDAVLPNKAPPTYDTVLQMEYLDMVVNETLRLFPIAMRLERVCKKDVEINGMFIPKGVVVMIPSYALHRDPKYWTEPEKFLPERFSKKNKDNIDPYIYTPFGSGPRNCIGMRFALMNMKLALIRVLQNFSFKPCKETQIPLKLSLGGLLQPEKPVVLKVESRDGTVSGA
Chain of Cytochrome P450 1A2 (Homo sapiens) (P05177 whole entry, looked up): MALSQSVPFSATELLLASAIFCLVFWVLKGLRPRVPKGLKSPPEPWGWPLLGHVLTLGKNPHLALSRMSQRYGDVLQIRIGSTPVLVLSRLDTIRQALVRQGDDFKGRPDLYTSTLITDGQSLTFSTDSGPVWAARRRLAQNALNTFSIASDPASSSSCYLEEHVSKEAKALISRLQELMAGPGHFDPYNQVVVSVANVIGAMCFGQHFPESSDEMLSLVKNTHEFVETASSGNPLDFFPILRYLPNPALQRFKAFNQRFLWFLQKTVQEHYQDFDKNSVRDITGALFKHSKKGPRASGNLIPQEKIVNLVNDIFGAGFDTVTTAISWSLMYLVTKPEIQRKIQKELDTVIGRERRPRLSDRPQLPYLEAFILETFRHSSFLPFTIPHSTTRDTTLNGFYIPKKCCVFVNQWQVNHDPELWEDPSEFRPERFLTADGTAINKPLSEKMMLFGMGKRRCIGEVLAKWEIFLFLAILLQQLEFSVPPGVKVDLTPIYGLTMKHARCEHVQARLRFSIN
Chain of Glucocorticoid receptor (Homo sapiens) (P04150 whole entry, looked up, the tested form may be a part): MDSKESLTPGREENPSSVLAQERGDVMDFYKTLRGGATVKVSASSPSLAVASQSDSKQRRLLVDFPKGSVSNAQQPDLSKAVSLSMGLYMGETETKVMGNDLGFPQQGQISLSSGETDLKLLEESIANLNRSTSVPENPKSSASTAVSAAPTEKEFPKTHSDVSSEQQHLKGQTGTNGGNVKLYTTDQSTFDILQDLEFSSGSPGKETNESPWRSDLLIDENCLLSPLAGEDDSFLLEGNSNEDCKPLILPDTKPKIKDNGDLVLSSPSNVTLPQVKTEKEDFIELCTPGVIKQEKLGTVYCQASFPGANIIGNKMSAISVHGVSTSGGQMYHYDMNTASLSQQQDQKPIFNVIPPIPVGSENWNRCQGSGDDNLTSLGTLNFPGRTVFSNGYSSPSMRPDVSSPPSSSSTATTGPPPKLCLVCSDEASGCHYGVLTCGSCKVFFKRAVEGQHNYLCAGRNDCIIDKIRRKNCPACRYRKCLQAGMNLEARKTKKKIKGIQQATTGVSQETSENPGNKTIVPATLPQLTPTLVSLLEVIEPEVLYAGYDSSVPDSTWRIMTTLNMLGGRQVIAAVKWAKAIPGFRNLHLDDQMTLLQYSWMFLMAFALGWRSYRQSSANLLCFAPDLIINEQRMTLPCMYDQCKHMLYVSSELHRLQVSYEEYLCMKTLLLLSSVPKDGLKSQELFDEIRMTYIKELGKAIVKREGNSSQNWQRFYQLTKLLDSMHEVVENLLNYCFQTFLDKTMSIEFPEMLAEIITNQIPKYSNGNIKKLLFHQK
Chain of 3',5'-cyclic-AMP phosphodiesterase 4B (Homo sapiens) (Q07343 whole entry, looked up): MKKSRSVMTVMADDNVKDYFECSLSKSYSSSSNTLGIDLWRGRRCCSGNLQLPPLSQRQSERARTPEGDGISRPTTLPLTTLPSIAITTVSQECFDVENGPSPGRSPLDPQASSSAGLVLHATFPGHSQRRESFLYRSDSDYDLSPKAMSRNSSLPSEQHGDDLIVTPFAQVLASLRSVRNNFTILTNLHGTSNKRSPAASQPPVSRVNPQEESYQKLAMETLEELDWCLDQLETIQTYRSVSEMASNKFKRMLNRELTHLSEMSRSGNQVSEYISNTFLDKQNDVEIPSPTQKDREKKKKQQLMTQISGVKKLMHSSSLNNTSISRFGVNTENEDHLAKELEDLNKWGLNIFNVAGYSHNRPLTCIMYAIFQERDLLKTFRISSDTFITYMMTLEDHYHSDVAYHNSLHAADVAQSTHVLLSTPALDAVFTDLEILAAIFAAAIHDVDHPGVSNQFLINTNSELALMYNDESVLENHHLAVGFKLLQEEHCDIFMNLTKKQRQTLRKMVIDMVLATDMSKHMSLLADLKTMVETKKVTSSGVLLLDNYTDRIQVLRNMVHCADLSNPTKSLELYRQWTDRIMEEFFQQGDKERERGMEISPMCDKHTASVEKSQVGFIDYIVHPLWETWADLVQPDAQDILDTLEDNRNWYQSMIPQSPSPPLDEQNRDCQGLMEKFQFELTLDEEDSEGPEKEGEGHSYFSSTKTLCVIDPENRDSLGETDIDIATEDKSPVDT
Chain of Cytochrome P450 2C9 (Homo sapiens) (P11712 whole entry, looked up): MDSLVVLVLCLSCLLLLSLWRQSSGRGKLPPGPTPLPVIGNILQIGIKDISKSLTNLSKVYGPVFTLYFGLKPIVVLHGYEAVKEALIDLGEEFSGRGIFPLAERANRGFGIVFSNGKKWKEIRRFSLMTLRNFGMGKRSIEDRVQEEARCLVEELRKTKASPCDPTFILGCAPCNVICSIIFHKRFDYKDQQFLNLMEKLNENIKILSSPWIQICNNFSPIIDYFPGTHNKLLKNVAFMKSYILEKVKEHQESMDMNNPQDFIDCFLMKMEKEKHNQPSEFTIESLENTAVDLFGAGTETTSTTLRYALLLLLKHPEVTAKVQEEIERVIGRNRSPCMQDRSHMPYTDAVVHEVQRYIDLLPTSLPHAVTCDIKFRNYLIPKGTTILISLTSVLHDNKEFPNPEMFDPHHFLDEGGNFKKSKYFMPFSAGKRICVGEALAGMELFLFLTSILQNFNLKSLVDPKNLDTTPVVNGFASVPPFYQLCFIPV
Chain of Ubiquitin carboxyl-terminal hydrolase 1 (Homo sapiens) (O94782 whole entry, looked up): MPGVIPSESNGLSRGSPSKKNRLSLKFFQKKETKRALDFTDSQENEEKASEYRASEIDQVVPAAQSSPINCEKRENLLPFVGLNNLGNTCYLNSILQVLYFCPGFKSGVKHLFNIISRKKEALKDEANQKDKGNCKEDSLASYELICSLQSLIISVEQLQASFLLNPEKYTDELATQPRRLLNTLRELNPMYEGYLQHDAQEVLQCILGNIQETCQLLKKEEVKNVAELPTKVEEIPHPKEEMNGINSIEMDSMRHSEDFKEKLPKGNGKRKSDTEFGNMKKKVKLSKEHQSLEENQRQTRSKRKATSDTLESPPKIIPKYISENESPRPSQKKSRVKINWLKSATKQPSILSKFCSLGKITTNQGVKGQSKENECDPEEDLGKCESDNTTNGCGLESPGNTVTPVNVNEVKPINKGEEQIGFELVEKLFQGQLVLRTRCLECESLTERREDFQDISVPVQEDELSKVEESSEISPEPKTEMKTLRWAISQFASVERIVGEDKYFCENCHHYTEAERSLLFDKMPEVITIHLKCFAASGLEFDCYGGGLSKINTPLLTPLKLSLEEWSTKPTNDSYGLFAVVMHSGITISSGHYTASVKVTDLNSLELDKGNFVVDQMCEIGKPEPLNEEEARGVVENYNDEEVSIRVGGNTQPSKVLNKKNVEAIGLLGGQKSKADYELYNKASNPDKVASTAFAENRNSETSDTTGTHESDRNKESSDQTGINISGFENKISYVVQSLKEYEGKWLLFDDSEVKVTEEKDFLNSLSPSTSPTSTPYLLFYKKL

Q: With `O=c1c(-c2cccs2)nc2cnc(Oc3cccc(Cl)c3)nc2n1C[C@H]1CCCO1` as the compound, how does the Potency [1] read?
A: > 11.4 µM

Q: What about the Potency [2] of the same compound?
A: 3.16 µM (active)

Q: What about the Potency [3] of the same compound?
A: > 9.22 µM

Q: And the Potency [4]?
A: > 46 µM

Q: And the Potency [5]?
A: inactive

Q: And the Potency [6]?
A: 3.16 µM (active)

Q: What about the Potency [7] of the same compound?
A: inactive

Q: What about the Potency [8] of the same compound?
A: 3.16 µM (active)

Q: And the outcome [9]?
A: inactive

Q: For `N#Cc1ccc(CN2CC3(CCN(C(=O)c4ccncc4)CC3)C2)cc1`, which Potency [1] is on record?
A: > 11.4 µM

Q: And the activity change, negative = inhibition [10]?
A: 9.93%

Q: What about the activity, negative = inhibition [11] of the same compound?
A: 6.61%

Q: What about the Potency [12] of the same compound?
A: inactive

Q: And the Potency [5]?
A: inactive

Q: What about the Potency [7] of the same compound?
A: inactive

Q: What about the outcome [9] of the same compound?
A: inactive

Q: Which Potency [1] does the source give for `CCNc1ncc2nc(-c3ccccc3)c(=O)n(Cc3ccc(F)cc3)c2n1` here?
A: > 11.4 µM

Q: And the Potency [2]?
A: 3.16 µM (active)

Q: What about the activity, negative = inhibition [11] of the same compound?
A: 82.9% [activator] (active)

Q: What about the Potency [3] of the same compound?
A: > 9.22 µM

Q: What about the Potency [4] of the same compound?
A: > 46 µM

Q: What about the Potency [5] of the same compound?
A: inactive

Q: What about the Potency [6] of the same compound?
A: inactive

Q: And the Potency [7]?
A: inactive

Q: And the outcome [9]?
A: inactive

Q: Which results are given for `N#Cc1ccc(CN2CCC3(CC2)CCN(C(=O)c2csnn2)CC3)cc1`?
A: activity change, negative = inhibition [10]: 3.47%; Potency [2]: inactive; activity, negative = inhibition [11]: -1.95%; Potency [4]: > 46 µM; Potency [12]: inactive; Potency [5]: inactive; outcome [9]: inactive

Q: For `COc1ncc2nc(-c3ccc(F)cc3)c(=O)n(CCC#N)c2n1`, which Potency [1] is on record?
A: > 11.4 µM

Q: What about the activity change, negative = inhibition [13] of the same compound?
A: -5.63%

Q: What about the activity, negative = inhibition [11] of the same compound?
A: -0.246%

Q: What about the Potency [3] of the same compound?
A: > 9.22 µM

Q: And the Potency [4]?
A: > 46 µM

Q: What about the Potency [12] of the same compound?
A: inactive

Q: And the Potency [5]?
A: inactive

Q: And the outcome [9]?
A: inactive

Q: Which results are given for `Cn1cc(-c2nc3cncnc3n(CCN)c2=O)c2ccccc21`?
A: activity change, negative = inhibition [10]: 0.818%; Potency [2]: 6.31 µM (active); activity change, negative = inhibition [13]: 3.03%; activity, negative = inhibition [11]: 0.835%; Potency [4]: > 46 µM; Potency [12]: inactive; Potency [5]: inactive; Potency [7]: inactive; Potency [14]: inactive; outcome [9]: inactive

Q: Which results are given for `c1ccc(-c2ccc(N3CCCC4(CCNCC4)C3)cc2)cc1`?
A: activity change, negative = inhibition [10]: 9.27%; Potency [2]: 10 µM (active); activity change, negative = inhibition [13]: 24.2%; activity, negative = inhibition [11]: -2.12%; Potency [4]: > 46 µM; Potency [5]: inactive; Potency [7]: inactive; outcome [9]: inactive

Q: Which activity change, negative = inhibition [10] does the source give for `COc1ccccc1CNc1nc(-c2ccc(N(C)C)cc2)nc2ccccc12` here?
A: 1.38%

Q: And the Potency [2]?
A: 2.51 µM (active)

Q: And the activity change, negative = inhibition [13]?
A: -29.6%

Q: What about the activity, negative = inhibition [11] of the same compound?
A: 20.3%

Q: And the Potency [3]?
A: > 46 µM

Q: What about the Potency [4] of the same compound?
A: > 46 µM

Q: And the Potency [12]?
A: inactive

Q: And the Potency [5]?
A: inactive

Q: What about the Potency [15] of the same compound?
A: 3.16 µM (active)

Q: What about the Potency [7] of the same compound?
A: inactive

Q: And the outcome [16]?
A: inactive

Q: What about the outcome [9] of the same compound?
A: inactive

Q: For `COc1ccc(NC(=O)N2CCCC3(CCN(C(=O)c4cccc(F)c4)CC3)C2)cc1`, which activity change, negative = inhibition [10] is on record?
A: -26.5%

Q: And the Potency [2]?
A: inactive

Q: What about the activity change, negative = inhibition [13] of the same compound?
A: -25.3%

Q: And the activity, negative = inhibition [11]?
A: -10.9%

Q: What about the Potency [4] of the same compound?
A: 29.5 µM (active)

Q: And the Potency [12]?
A: inactive

Q: What about the Potency [5] of the same compound?
A: inactive

Q: And the Potency [7]?
A: inactive

Q: What about the outcome [9] of the same compound?
A: inactive

Source: PubChem BioAssay (NCATS)
